# Results as given in PubChem BioAssay (EPA / NIEHS).
# Inconclusive results are not listed. Activity calls are given as the source filed them. Rule for the calls, unless noted: active = hit-call score of the fitted dose curve at least 0.9, where 1 is the maximum; inactive = score below 0.9.
# Columns and labels:
# [1] = molecular target: Paired box protein Pax-6 (Homo sapiens) (UniProt P26367); assay: ATG_Pax6_CIS: Attagene CIS-FACTORIAL HepG2 Assay for human Paired Box 6 (PAX6) (AID 2282956); settings: HepG2 CIS-FACTORIAL PAX6 reporter transcription, RNA readout; actives raise or lower the signal
# Sequence of Paired box protein Pax-6 (Homo sapiens) (P26367 whole entry, looked up): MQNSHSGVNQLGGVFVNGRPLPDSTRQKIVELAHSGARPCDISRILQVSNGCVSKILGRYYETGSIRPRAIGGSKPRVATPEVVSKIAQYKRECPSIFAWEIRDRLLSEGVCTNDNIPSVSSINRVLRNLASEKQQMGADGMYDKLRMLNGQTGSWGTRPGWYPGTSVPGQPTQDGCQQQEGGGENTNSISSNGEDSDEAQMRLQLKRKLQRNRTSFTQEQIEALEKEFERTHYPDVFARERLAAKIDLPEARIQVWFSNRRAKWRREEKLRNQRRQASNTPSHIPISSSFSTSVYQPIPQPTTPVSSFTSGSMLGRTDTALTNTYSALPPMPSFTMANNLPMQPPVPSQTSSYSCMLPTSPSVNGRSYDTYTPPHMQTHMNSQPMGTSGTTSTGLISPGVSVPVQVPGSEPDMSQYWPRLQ
# Outline: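 DMSO-referenced bidirectional fits of reporter mRNA fluorescence; HepG2 with transient cis-promoter MRTUs, 24 h post-dose, RT-PCR plus capillary electrophoresis detection.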
# [2] = ATG_RORE_CIS: Attagene CIS-FACTORIAL HepG2 Assay for human RAR-related Orphan Receptor Element (RORE) (AID 2282959); settings: HepG2 Attagene cis-factorial RORE reporter, mRNA; actives raise or lower the signal
# Outline: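 Transiently transfected HepG2 reporter cells were treated 24 h. Reporter transcripts were detected by RT-PCR and capillary electrophoresis, with bidirectional fitting against DMSO.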
# [3] = molecular target: Transcription factor Sp1 (Homo sapiens) (UniProt P08047); assay: ATG_Sp1_CIS: Attagene CIS-FACTORIAL HepG2 Assay for human Specificity Protein 1 (Sp1) (AID 2282961); settings: HepG2 Sp1 cis-reporter transcription, actives raise or lower the signal
# Sequence of Transcription factor Sp1 (Homo sapiens) (P08047 whole entry, looked up, the tested form may be a part): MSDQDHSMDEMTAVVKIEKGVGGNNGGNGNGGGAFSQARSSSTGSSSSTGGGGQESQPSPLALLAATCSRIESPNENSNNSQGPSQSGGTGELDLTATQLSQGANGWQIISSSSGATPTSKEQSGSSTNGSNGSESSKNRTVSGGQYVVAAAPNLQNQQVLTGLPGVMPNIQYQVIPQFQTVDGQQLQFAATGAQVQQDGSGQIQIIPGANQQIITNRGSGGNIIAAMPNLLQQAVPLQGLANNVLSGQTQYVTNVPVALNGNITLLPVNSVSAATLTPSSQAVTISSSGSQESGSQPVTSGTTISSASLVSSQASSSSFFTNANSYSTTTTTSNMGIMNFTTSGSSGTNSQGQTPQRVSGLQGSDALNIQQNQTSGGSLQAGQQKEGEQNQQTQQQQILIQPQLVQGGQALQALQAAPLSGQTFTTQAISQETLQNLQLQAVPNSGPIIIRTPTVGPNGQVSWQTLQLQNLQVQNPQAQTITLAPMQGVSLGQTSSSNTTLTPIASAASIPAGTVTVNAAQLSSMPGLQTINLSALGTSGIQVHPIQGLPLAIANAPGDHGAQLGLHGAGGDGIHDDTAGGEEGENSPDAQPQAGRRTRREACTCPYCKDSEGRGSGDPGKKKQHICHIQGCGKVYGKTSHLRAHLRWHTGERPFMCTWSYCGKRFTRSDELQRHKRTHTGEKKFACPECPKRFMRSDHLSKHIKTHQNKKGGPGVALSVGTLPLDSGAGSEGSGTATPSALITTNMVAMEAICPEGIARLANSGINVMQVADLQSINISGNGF
# Outline: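 Endpoint reflects endogenous Sp1 transcriptional activity, not an exogenous fusion protein: HepG2 cells with transfected cis-regulated reporters, 24 h dosing, RT-PCR/capillary electrophoresis mRNA read-out, DMSO-normalised bidirectional fit.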
# [4] = ATG_SREBP_CIS: Attagene CIS-FACTORIAL HepG2 Assay for human Sterol Regulatory Element Binding (SREBP) (AID 2282962); settings: HepG2 Attagene cis-factorial SREBP reporter, mRNA; actives raise or lower the signal
# Outline: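 In this cis-format assay, HepG2 liver cells express reporters controlled by promoter elements responsive to native transcription factors. Exposure lasts 24 h; reporter mRNA fluorescence from capillary electrophoresis gives the signal, fitted bidirectionally against DMSO.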
# [5] = molecular target: Signal transducer and activator of transcription 3 (Homo sapiens) (UniProt P40763); assay: ATG_STAT3_CIS: Attagene CIS-FACTORIAL HepG2 Assay for human Signal Transducer and Activator of Transcription 3 (STAT3) (AID 2282963); settings: HepG2, Attagene cis-factorial STAT3 reporter transcription; actives raise or lower the signal
# Sequence of Signal transducer and activator of transcription 3 (Homo sapiens) (P40763 whole entry, looked up, the tested form may be a part): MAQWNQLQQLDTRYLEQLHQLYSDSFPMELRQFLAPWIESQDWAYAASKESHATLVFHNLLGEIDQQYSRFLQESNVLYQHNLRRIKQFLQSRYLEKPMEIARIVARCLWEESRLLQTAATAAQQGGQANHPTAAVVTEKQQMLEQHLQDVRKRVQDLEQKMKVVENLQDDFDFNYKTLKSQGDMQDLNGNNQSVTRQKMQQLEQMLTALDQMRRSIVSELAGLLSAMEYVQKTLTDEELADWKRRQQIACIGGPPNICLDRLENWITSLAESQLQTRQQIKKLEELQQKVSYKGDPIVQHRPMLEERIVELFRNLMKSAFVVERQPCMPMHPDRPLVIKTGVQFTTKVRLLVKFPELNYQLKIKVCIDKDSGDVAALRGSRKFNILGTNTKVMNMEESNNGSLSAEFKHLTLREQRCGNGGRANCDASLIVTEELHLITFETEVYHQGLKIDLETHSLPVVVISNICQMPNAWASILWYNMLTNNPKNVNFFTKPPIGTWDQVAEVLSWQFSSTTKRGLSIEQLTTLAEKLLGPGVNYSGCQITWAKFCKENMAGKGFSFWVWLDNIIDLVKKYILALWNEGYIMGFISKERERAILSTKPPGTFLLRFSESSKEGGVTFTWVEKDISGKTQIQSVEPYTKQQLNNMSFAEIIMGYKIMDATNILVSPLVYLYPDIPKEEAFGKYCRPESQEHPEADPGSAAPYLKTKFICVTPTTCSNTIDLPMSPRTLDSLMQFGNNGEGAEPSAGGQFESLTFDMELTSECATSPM
# Outline: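 Fluorescence intensity of 6-FAM-labelled reporter fragments, separated by capillary electrophoresis after RT-PCR, gave the signal. Cells were HepG2 transfected with cis-element reporter units and treated 24 h; fitting was bidirectional relative to DMSO.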
# [6] = ATG_TA_CIS: Attagene CIS-FACTORIAL HepG2 Assay for human TA Basal Promoter (AID 2282964); settings: HepG2 Attagene CIS-factorial TA basal promoter reporter; actives raise or lower the signal
# Outline: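 Fluorescence from labelled RT-PCR reporter fragments, separated by capillary electrophoresis, gives the signal. Cells: HepG2 transiently carrying multiple reporter units, 24 h chemical dosing. Gain or loss relative to DMSO.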
# [7] = ATG_TCF_b_cat_CIS: Attagene CIS-FACTORIAL HepG2 Assay for human T-Cell-Factor with beta-catenin (TCF/b-cat) (AID 2282965); settings: HepG2 TCF/beta-catenin cis-reporter transcription, actives raise or lower the signal
# Outline: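 HepG2, transient MRTU transfection, cis-element-driven reporters (endogenous TFs). 24 h compound exposure. Readout: reporter mRNA by RT-PCR + 6-FAM primer extension, HpaI digest, capillary electrophoresis. Gain/loss fit vs DMSO baseline.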
# [8] = ATG_TAL_CIS: Attagene CIS-FACTORIAL HepG2 Assay for human TAL Basal Promoter (AID 2282966); settings: HepG2 Attagene cis-factorial TAL promoter reporter; actives raise or lower the signal;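 note: background control endpoint measuring basal TAL promoter reporter mRNA not a specific factor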
# Outline: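 Transiently transfected HepG2 (cis-regulated reporter units), 24 h treatment, mRNA read by fluorescent CE after RT-PCR; bidirectional fit, DMSO baseline.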
# [9] = ATG_TGFb_CIS: Attagene CIS-FACTORIAL HepG2 Assay for human Transforming Growth Factor (TGF) (AID 2282967); settings: HepG2 Attagene CIS TGFb reporter, mRNA transcription; actives raise or lower the signal
# Outline: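 Bidirectional fitting relative to DMSO gave the endpoint. Underlying data: reporter mRNA from HepG2 cells carrying transiently transfected cis-regulated reporter constructs, harvested 24 h after dosing and analyzed by RT-PCR and capillary electrophoresis.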
# [10] = ATG_VDRE_CIS: Attagene CIS-FACTORIAL HepG2 Assay for human Vitamin D Receptor Element (VDRE) (AID 2282968); settings: HepG2 VDRE cis-reporter transcription, actives raise or lower the signal
# Outline: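 Compounds were applied for 24 h to HepG2 cells transfected with promoter-regulated reporter units. Total RNA was reverse-transcribed, and reporter amplicons were fluorescently labelled and sized by capillary electrophoresis.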
# [11] = molecular target: Nuclear receptor subfamily 1 group I member 3 (Homo sapiens) (UniProt Q14994); assay: ATG_CAR_TRANS: Attagene TRANS-FACTORIAL HepG2 Assay for human Constitutive Androstane Receptor (CAR) (AID 2282969; active = hit-call score of the fitted dose curve at least 0.9, where 1 is the maximum;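 note: activators raise reporter mRNA above DMSO so AC50 marks induction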); settings: HepG2 Attagene TRANS-FACTORIAL CAR reporter
# Sequence of Nuclear receptor subfamily 1 group I member 3 (Homo sapiens) (Q14994 whole entry, looked up, the tested form may be a part): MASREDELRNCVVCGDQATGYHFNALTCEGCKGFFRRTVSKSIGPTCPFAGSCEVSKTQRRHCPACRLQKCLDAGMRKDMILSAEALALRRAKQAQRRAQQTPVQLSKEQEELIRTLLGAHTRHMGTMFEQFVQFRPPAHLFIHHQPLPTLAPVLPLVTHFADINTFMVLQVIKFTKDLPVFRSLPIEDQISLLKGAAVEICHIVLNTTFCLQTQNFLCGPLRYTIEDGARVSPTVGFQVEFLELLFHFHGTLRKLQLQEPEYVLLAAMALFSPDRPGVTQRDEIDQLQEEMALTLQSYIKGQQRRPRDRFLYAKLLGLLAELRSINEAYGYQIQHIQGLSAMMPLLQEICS
# Outline: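 Transiently transfected HepG2, multiplex TRANS reporters (CAR-Gal4 chimera driving GAL4-UAS reporter). 24 h dosing. Readout: reporter transcript by RT-PCR + capillary electrophoresis, fluorescence intensity; positive direction vs DMSO.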
# [12] = molecular target: Estrogen receptor (Homo sapiens) (UniProt P03372); assay: ATG_ERa_TRANS: Attagene TRANS-FACTORIAL HepG2 Assay for human Estrogen Receptor alpha (ERa) (AID 2282970; active = hit-call score of the fitted dose curve at least 0.9, where 1 is the maximum); settings: HepG2 Attagene TRANS ERa GAL4 reporter, mRNA
# Sequence of Estrogen receptor (Homo sapiens) (P03372 whole entry, looked up, the tested form may be a part): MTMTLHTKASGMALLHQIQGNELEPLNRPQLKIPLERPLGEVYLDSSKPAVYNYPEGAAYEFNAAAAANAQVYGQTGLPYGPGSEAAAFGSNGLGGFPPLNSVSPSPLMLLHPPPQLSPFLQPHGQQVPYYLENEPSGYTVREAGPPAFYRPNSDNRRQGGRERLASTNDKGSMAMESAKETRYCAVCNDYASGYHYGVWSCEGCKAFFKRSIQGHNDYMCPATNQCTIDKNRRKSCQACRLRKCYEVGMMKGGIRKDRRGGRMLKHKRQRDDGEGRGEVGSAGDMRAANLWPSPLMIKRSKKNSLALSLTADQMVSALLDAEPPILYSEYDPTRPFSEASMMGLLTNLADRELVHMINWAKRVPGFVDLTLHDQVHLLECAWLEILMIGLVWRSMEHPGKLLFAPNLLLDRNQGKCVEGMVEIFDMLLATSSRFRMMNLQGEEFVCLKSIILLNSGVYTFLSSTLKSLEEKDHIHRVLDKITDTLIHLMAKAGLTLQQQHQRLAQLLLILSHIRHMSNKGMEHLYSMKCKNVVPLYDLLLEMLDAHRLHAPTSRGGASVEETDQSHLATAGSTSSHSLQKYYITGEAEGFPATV
# Outline: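 One of 30 multiplexed endpoints from a HepG2 TRANS system, this one reports ERa-Gal4-driven reporter mRNA. Transcripts were quantified 24 hours post-dosing by fluorescent RT-PCR and capillary electrophoresis, with activity scored as induction over DMSO.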
# [13] = molecular target: Steroid hormone receptor ERR1 (Homo sapiens) (UniProt P11474); assay: ATG_ERRa_TRANS: Attagene TRANS-FACTORIAL HepG2 Assay for human Estrogen-Related Receptor alpha (ERRa) (AID 2282971; active = hit-call score of the fitted dose curve at least 0.9, where 1 is the maximum); settings: HepG2 Attagene TRANS reporter, ERRa transactivation
# Sequence of Steroid hormone receptor ERR1 (Homo sapiens) (P11474 whole entry, looked up, the tested form may be a part): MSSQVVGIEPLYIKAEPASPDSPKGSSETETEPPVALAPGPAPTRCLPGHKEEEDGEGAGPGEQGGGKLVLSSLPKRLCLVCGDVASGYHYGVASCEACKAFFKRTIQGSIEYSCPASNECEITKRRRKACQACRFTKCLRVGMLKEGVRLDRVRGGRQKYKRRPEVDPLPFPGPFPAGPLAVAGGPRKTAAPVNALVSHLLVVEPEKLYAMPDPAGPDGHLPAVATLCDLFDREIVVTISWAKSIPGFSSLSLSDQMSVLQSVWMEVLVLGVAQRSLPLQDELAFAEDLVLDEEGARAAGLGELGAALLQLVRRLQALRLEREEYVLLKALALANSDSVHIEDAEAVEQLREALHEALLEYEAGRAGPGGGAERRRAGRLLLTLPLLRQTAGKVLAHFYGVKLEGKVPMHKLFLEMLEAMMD
# Outline: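 HepG2 cells transiently transfected with multiplexed GAL4-UAS reporter units reading chimeric ERRa-Gal4 activity; 24 h compound exposure. Reporter mRNA measured by RT-PCR, 6-FAM labelling, HpaI digest and capillary electrophoresis; gain of signal fitted versus DMSO baseline.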
# [14] = molecular target: X-box-binding protein 1 (Homo sapiens) (UniProt P17861); assay: ATG_Xbp1_CIS: Attagene CIS-FACTORIAL HepG2 Assay for human X-box Binding Protein 1 (XBP1) (AID 2282972); settings: HepG2 XBP1 cis-element reporter, Attagene multiplex; actives raise or lower the signal
# Sequence of X-box-binding protein 1 (Homo sapiens) (P17861 whole entry, looked up): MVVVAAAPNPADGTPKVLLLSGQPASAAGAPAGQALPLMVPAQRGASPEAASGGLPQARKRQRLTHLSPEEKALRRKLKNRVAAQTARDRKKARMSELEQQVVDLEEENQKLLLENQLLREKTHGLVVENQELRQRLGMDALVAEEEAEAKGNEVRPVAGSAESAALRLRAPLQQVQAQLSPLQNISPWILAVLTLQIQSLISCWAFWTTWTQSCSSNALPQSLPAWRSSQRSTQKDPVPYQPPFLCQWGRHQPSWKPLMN
# Outline: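 Changes in reporter transcript abundance, read by RT-PCR and capillary electrophoresis, reflect endogenous transcription factor activity. Transfected HepG2 cells received compound for 24 hours; DMSO defined baseline for bidirectional analysis.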
# [15] = ATG_Sox_CIS: Attagene CIS-FACTORIAL HepG2 Assay for human SRY-box transcription factor (SOX) (AID 2282960); settings: HepG2 Attagene cis-factorial SOX reporter, mRNA; actives raise or lower the signal
# Outline: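 Gain- or loss-of-signal endpoint, fitted bidirectionally with DMSO as negative control. Based on reporter mRNA from transfected HepG2 cells harvested 24 h post-treatment and quantified via RT-PCR and capillary electrophoresis.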
# [16] = ATG_M_19_TRANS: Attagene TRANS-FACTORIAL HepG2 Assay for M19 Transcription Factor (Internal Marker) (AID 2282974; active = hit-call score of the fitted dose curve at least 0.9, where 1 is the maximum); settings: HepG2 Attagene TRANS-FACTORIAL M19 internal marker reporter
# Outline: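 Using RT-PCR and capillary electrophoresis, reporter mRNA from transiently transfected human HepG2 cells was quantified following 24 h exposure; activity was fitted in the positive direction against DMSO.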
# [17] = ATG_GAL4_TRANS: Attagene TRANS-FACTORIAL HepG2 Assay for GAL4 (Internal Marker) (AID 2282976; active = hit-call score of the fitted dose curve at least 0.9, where 1 is the maximum); settings: HepG2 Attagene TRANS GAL4 internal marker reporter
# Outline: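 HepG2 cells transiently transfected with multiplexed GAL4-UAS reporter constructs were dosed for 24 h. Reporter mRNA was measured by RT-PCR, 6-FAM primer extension, HpaI digestion and capillary electrophoresis, and gain of signal was fitted relative to DMSO.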
# [18] = ATG_PXRE_CIS: Attagene CIS-FACTORIAL HepG2 Assay for human Pregnane X Receptor Element (PXRE) (AID 2282957); settings: HepG2 Attagene CIS-FACTORIAL PXRE reporter, mRNA; actives raise or lower the signal
# Outline: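 Fluorescent capillary electrophoresis of amplified reporter cDNA gave the signal, collected 24 h after dosing HepG2 cells that held transfected cis-element reporter constructs.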
# [19] = molecular target: Estrogen-related receptor gamma (Homo sapiens) (UniProt P62508); assay: ATG_ERRg_TRANS: Attagene TRANS-FACTORIAL HepG2 Assay for human Estrogen-Related Receptor gamma (ERRg) (AID 2282977; active = hit-call score of the fitted dose curve at least 0.9, where 1 is the maximum;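 note: hits increase reporter signal over DMSO so potencies reflect activators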); settings: HepG2 Attagene TRANS reporter, ERRg transactivation
# Sequence of Estrogen-related receptor gamma (Homo sapiens) (P62508 whole entry, looked up, the tested form may be a part): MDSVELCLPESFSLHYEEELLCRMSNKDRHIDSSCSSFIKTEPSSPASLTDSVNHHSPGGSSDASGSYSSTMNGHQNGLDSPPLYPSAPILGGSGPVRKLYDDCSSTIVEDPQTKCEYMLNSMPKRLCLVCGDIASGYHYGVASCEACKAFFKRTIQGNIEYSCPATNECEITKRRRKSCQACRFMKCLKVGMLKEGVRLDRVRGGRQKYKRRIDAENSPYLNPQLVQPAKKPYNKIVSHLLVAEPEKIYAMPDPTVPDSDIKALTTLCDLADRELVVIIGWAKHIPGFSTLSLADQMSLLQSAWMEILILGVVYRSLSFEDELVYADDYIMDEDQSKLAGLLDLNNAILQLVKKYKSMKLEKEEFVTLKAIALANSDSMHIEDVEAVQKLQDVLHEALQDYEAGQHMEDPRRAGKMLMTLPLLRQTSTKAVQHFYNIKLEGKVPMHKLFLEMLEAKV
# Outline: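 Exogenous NR-Gal4 chimera activity measured as reporter transcript induction after 24 h in transiently transfected HepG2 cells. RNA reverse-transcribed, PCR-amplified, 6-FAM-labelled and resolved by capillary electrophoresis; increase over DMSO baseline.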
# [20] = ATG_PPRE_CIS: Attagene CIS-FACTORIAL HepG2 Assay for human Peroxisome Proliferator-activated Response Element (PPRE) (AID 2282958); settings: HepG2 PPRE cis-element reporter, Attagene transcription factor profiling; actives raise or lower the signal
# Outline: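 Measured endpoint: PPRE-controlled reporter mRNA, detected by RT-PCR and capillary electrophoresis fluorescence, from transiently transfected HepG2 cells 24 h after dosing. Curves fitted in both directions using DMSO baseline.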
structure (smiles),measurement,setting,value
CCCCCCCOC(=O)CCC,outcome,[1],inactive
same,outcome,[2],inactive
same,outcome,[3],inactive
same,outcome,[4],inactive
same,outcome,[5],inactive
same,outcome,[6],inactive
same,outcome,[7],inactive
same,outcome,[8],inactive
same,outcome,[9],inactive
same,outcome,[10],inactive
same,outcome,[11],inactive
same,outcome,[12],inactive
same,outcome,[13],inactive
same,outcome,[14],inactive
O=C1c2ccccc2C(=O)C1c1nc2ccccc2c(Br)c1O,outcome,[1],inactive
same,outcome,[2],inactive
same,outcome,[15],inactive
same,outcome,[3],inactive
same,outcome,[4],inactive
same,outcome,[5],inactive
same,outcome,[6],inactive
same,outcome,[7],inactive
same,outcome,[8],inactive
same,AC50,[9],100 µM (active)
same,AC50,[10],17.2 µM (active)
same,outcome,[12],inactive
same,outcome,[14],inactive
same,outcome,[16],inactive
same,outcome,[17],inactive
N=c1ccn2c(n1)O[C@H]1[C@H](O)[C@@H](CO)O[C@H]12,outcome,[18],inactive
same,outcome,[2],inactive
same,outcome,[15],inactive
same,outcome,[3],inactive
same,outcome,[4],inactive
same,outcome,[5],inactive
same,outcome,[7],inactive
same,outcome,[8],inactive
same,outcome,[9],inactive
same,outcome,[10],inactive
same,outcome,[13],inactive
same,outcome,[14],inactive
same,outcome,[16],inactive
same,outcome,[19],inactive
O=C1C=CC(=O)O1,outcome,[18],inactive
same,outcome,[2],inactive
same,outcome,[15],inactive
same,outcome,[3],inactive
same,outcome,[4],inactive
same,outcome,[7],inactive
same,outcome,[8],inactive
same,outcome,[9],inactive
same,outcome,[10],inactive
same,outcome,[14],inactive
Nc1ncn([C@@H]2O[C@H](CO)[C@@H](O)[C@H]2O)c(=O)n1,outcome,[18],inactive
same,outcome,[20],inactive
same,outcome,[2],inactive
same,outcome,[15],inactive
same,outcome,[3],inactive
same,outcome,[4],inactive
same,outcome,[5],inactive
same,outcome,[6],inactive
same,AC50,[7],975 nM (active)
same,outcome,[8],inactive
same,outcome,[9],inactive
same,outcome,[10],inactive
same,outcome,[11],inactive
same,outcome,[12],inactive
same,outcome,[14],inactive
same,outcome,[16],inactive
same,outcome,[19],inactive
CC(CC=O)c1ccccc1 (stereo not given),AC50,[18],4.15 µM (active)
same,outcome,[20],inactive
same,outcome,[15],inactive
same,outcome,[3],inactive
same,outcome,[4],inactive
same,outcome,[5],inactive
same,outcome,[6],inactive
same,outcome,[7],inactive
same,outcome,[8],inactive
same,outcome,[9],inactive
same,AC50,[10],7.03 µM (active)
same,outcome,[12],inactive
same,outcome,[14],inactive
same,outcome,[16],inactive
same,outcome,[17],inactive
C(=CC=Nc1ccccc1)C=CNc1ccccc1,AC50,[18],32.3 µM (active)
same,outcome,[20],inactive
same,outcome,[2],inactive
same,outcome,[15],inactive
same,outcome,[3],inactive
same,outcome,[4],inactive
same,outcome,[5],inactive
same,outcome,[6],inactive
same,outcome,[7],inactive
same,outcome,[8],inactive
same,outcome,[10],inactive
same,outcome,[11],inactive
same,outcome,[12],inactive
same,outcome,[14],inactive
same,outcome,[16],inactive
same,outcome,[17],inactive
COC(=O)/C=C/C(C)=C\C=C\C(C)=C\C=C\C=C(C)\C=C\C=C(C)\C=C\C(=O)O,AC50,[18],60.8 µM (active)
same,outcome,[20],inactive
same,outcome,[2],inactive
same,outcome,[15],inactive
same,outcome,[3],inactive
same,outcome,[4],inactive
same,outcome,[5],inactive
same,outcome,[6],inactive
same,outcome,[8],inactive
same,outcome,[9],inactive
same,outcome,[10],inactive
same,outcome,[14],inactive
same,outcome,[19],inactive
CC(=O)Nc1nnc(S(N)(=O)=O)s1,outcome,[18],inactive
same,outcome,[2],inactive
same,outcome,[3],inactive
same,outcome,[4],inactive
same,outcome,[6],inactive
same,outcome,[7],inactive
same,outcome,[8],inactive
same,outcome,[11],inactive
same,outcome,[12],inactive
same,outcome,[14],inactive
same,outcome,[17],inactive
